Data taken from PubChem BioAssay (NCATS).
Unmarked numbers belong to inactive results. Records with an inconclusive call do not appear. Active and inactive are the calls of the source. Unless noted, calls follow the shape of the dose curve; as a rule, active = well fitted curve in the direction sought with a large enough effect; inconclusive = small, poorly fitted or top-dose-only effect, or another doubt; inactive = no such curve, though single readings can be large; an effect the other way counts as inactive or inconclusive.

What was measured:
[1] = molecular target: Cytochrome P450 1A2 (Homo sapiens) (UniProt P05177); test: p450-cyp1a2 (AID 410; calls by dose curve;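 also: -100% = full effect of reference inhibitor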)
Summary of the method: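 Human CYP1A2 (20nM) demethylated Luciferin-ME at its Km (100uM) in 100mM KPO4. After 10 min compound preincubation, NADPH regeneration ran the reaction 60 min at room temperature. Luciferin was read by luminescence, normalized to 57 uM furafylline.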

[2] = NFAT Signaling Pathway (AID 444; active = well fitted curve in either direction with a large enough effect, not every such curve was filed as active;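 also: carbachol stimulus at about its EC50 of 1 µM final; % is scaled to controls: 0 for no effect and ±100 for the full control effect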); conditions: Jurkat NFAT-bla M1, carbachol, beta-lactamase ratio, 5 h; at 7.69 µM (top of the series) unless noted
Summary of the method: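 Jurkat cells carrying an NFAT-driven β-lactamase reporter and co-transfected muscarinic M1 receptor were treated with compound plus carbachol (1 uM final, an EC50 level) for 5 h at 37 °C. CCF4 loading followed for 1 h at RT; 460/530 nm ratio gave %activity.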

[3] = molecular target: Glucocorticoid receptor (Homo sapiens) (UniProt P04150); test: GR-EFC Redistribution (AID 451; calls by dose curve; also: potency is read from the fitted curve at half-maximal effect); conditions: CHO-K1 GR-EFC translocation, beta-gal luminescence, 2 h
Summary of the method: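 CHO-K1 cells stably expressing nuclear-localized β-gal enzyme acceptor and GR fused C-terminally to the enzyme donor fragment; ligand-driven nuclear translocation restores β-gal by complementation. Compounds titrated up to 46 uM final, 2 h at 37 °C; luminescence read.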

[4] = molecular target: Mitogen-activated protein kinase 10 (Mus musculus) (UniProt Q61831); test: JNK3 AlphaScreen Assay (AID 530; active = well fitted curve in either direction with a large enough effect, not every such curve was filed as active;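 also: kinase came from lysate of stimulated human HepG2 cells; signal reports phosphorylation of biotinylated GST-cJun 1-79 at Ser73 with 10 µM ATP; % is scaled to controls: 0 for no effect and ±100 for the full control effect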)
Summary of the method: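 JNK3 came from HepG2 lysates pre-activated with IL-1beta and TNF-alpha and phosphorylated biotinylated GST-cJun (1-79) at 10 uM ATP, pH 7.6, room temperature. Compounds were titrated. AlphaScreen signal used anti-phospho-cJun (Ser73) antibody.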

[5] = molecular target: 3',5'-cyclic-AMP phosphodiesterase 4B (Homo sapiens) (UniProt Q07343); test: qHTS Assay for Inhibitors of PDE-IV (AID 607; active = well fitted activation curve with a large enough effect in the main read-out, with a control signal flat, not every such curve was filed as active; also: % of control where 0% means no effect)
Summary of the method: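 HEK293 ACTOne cells with CNG channel (1000/well), endogenous PDE4; membrane potential dye, compounds up to 22.9 uM final. Fluorescence Ex 535/Em 590; RO 20-1724 (100 uM final) as reference.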

[6] = molecular target: Guanine nucleotide-binding protein G(i) subunit alpha-1 (Homo sapiens) (UniProt P63096); test: qHTS Assay for Inhibitors of RGS12 GoLoco Motif Activity (Green Fluorophore) (AID 879);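 also: 0% = labeled peptide with Gαi1 and full inhibition = labeled peptide alone without protein; negative values mean loss of peptide binding seen as reduced polarization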
Summary of the method: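 Fluorescence polarization assay: 50 nM Gαi1 with 10 nM FITC-labeled RGS12 GoLoco peptide in 10 mM Tris pH 7.5, 150 mM NaCl, 0.1 mM GDP, 0.05% NP40, 10 min at room temperature with compound.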

[7] = molecular target: Cytochrome P450 3A4 (Homo sapiens) (UniProt P08684); test: qHTS Assay for Activators of Cytochrome P450 3A4 (AID 885); also: nearly all actives have a fitted effect of over 65% in size
Summary of the method: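 Human CYP3A4 (20 nM) with Luciferin-PPXE at 25 uM (its KM) in 200 mM KPO4; 10 min compound preincubation, then NADPH regeneration and 60 min reaction at RT. Luciferin read by luminescence; normalized to 57 uM ketoconazole full inhibition.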

[8] = molecular target: Cytochrome P450 2D6 (Homo sapiens) (UniProt P10635); test: qHTS Assay for Inhibitors and Substrates of Cytochrome P450 2D6 (AID 891); also: potency is read from the fitted curve at half-maximal effect; nearly all actives have a fitted effect of over 60% in size
Summary of the method: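 Human CYP2D6 (5 nM) with 30 uM Luciferin-ME EGE (at Km) in 100 mM KPO4, compound preincubated 10 min, then NADPH regeneration system for 60 min at room temperature. Luciferin read by luminescence; normalized to 1.43 uM quinidine.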

[9] = qHTS Assay for Identification of Small Molecule Antagonists for Thrombopoietin (TPO) Signaling Pathway (AID 918); conditions: TPO-dependent cell signaling reporter, antagonist mode; also: potency is read from the fitted curve at half-maximal effect; nearly all actives have a fitted effect of over 60% in size
Summary of the method: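 Murine Ba/F3 cells stably expressing human TPO receptor and a Glycoprotein IIb promoter–luciferase reporter were IL-3-starved overnight, treated with compounds plus TPO (26 pM final, its EC50) for 24 hrs at 37 C, then read by luminescence.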

[10] = molecular target: Muscarinic acetylcholine receptor M1 (Rattus norvegicus) (UniProt P08482); test: qHTS Assay for Antagonists of Acetylcholine Muscarinic M1 Receptor: Measurement of IP-One Response (AID 944); also: potency is read from the fitted curve at half-maximal effect; nearly all actives have a fitted effect of over 75% in size
Summary of the method: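 CHO cells expressing rat M1 receptor, recovered overnight, were pre-incubated 10 min with compound, then stimulated 30 min with carbachol at EC80 (200 nM) in LiCl-containing buffer, pH 7.4. IP1 accumulation was read by HTRF (620/665 nm).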

[11] = molecular target: Pyruvate kinase (Leishmania mexicana) (UniProt Q27686); test: qHTS Validation Assay for Inhibitors of Leishmania Mexicana Pyruvate Kinase (AID 945);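 also: 0% = DMSO only neutral control wells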
Summary of the method: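 Eight-point qHTS titrations in triplicate, data normalized to DMSO neutral control. Reaction: 0.2 nM LmPYK E451W mutant, 0.5 mM PEP, 0.1 mM ADP, 7 mM MgCl2, pH 7.2, one hour at room temperature; luminescent ATP detection.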

[12] = molecular target: Pyruvate kinase PKM (Homo sapiens) (UniProt P14618); test: qHTS Assay for Activators of Human Muscle Pyruvate Kinase (AID 954; active = well fitted curve in the direction sought with a large enough effect, not every such curve was filed as active;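 also: 0% = uninhibited enzyme and -100% = no enzyme or full thiadiazolimine inhibition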)
Summary of the method: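 Purified human PKM2 (0.1 nM) with 0.5 mM PEP (Km) and 0.1 mM ADP in 50 mM imidazole pH 7.2, KCl, MgCl2, 1 h at room temperature; ATP formed read by coupled luciferase luminescence. Normalized to no-enzyme/110 uM thiadiazolimine inhibition; 0.3 nM enzyme column for activation.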

[13] = molecular target: Alpha-galactosidase A (Homo sapiens) (UniProt P06280); test: Counterscreen for Glucocerebrosidase Inhibitors: qHTS Assay for Human alpha-Galactosidase at pH 4.5 (AID 992); also: 0% is about no effect
Summary of the method: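 Human enzyme (2 nM) with 80 uM 4-methylumbelliferyl alpha-D-galactopyranoside in 50 mM citric acid, 0.005% Tween-20, pH 4.5, 20 min at room temperature. Compounds 0.7 nM–77 uM; fluorescence Ex 365/Em 440 after pH 10 stop; AC50 from Hill fits.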

[14] = molecular target: alpha-glucosidase (Oryza sativa, rice) (UniProt Q653V4); test: Counterscreen for Glucocerebrosidase Inhibitors: qHTS Assay for Rice alpha-Glucosidase at pH 5.0 (AID 997);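 also: 0% = full activity with enzyme and -100% = basal without enzyme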
Summary of the method: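 Rice alpha-glucosidase (4 nM final) with 400 uM 4-methylumbelliferyl-alpha-D-glucopyranoside in citrate buffer pH 5.0, 20 min at room temperature, stopped at pH 10; fluorescence 365/440 nm, compounds 0.7 nM–77 uM, AC50 from Hill fits.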

[15] = molecular target: DNA repair nuclease/redox regulator APEX1 (Homo sapiens) (UniProt P27695); test: qHTS Validation Assay for Inhibitors of the Human Apurinic/apyrimidinic Endonuclease 1 (APE1) (AID 1705; also: potency is read from the fitted curve at half-maximal effect)
Summary of the method: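 Fluorogenic double-stranded THF abasic-site substrate (5'-TAMRA/3'-BHQ-2), 50 nM final. Enzyme preincubated with compound 15 min at room temperature, then substrate added. Kinetic fluorescence (ex 525/em 598 nm) read three times at 60 s intervals; activity taken as third-minus-first read difference.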

[16] = Counterscreen for APE1 Inhibitors: Fluorescent Dye Displacement Validation Assay (AID 1707);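 also: plate controls were ThO with dsDNA and no compound for no effect and ThO without dsDNA for full effect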
Summary of the method: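 Thiazole Orange (250 nM) bound to 50 nM TAMRA-labelled dsDNA with tetrahydrofuran abasic site; displacement by DNA-binding compounds lowers fluorescence. Buffer 50 mM Tris-HCl pH 7.5, 50 mM NaCl, 2 mM MgCl2, 0.01% Tween-20; endpoint read at 480/540 nm.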

[17] = molecular target: Endonuclease 4 (Escherichia coli (strain K12)) (UniProt P0A6C1); test: Counterscreen for APE1 Inhibitors: qHTS Validation Assay for Inhibitors of Endonuclease IV (AID 1708); also: potency is read from the fitted curve at half-maximal effect
Summary of the method: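 2 nM enzyme was preincubated with compounds for 15 min at room temperature in 50 mM Tris-HCl pH 7.5, 50 mM NaCl, 2 mM MgCl2, 1 mM DTT, 0.01% Tween-20. 50 nM THF-abasic TAMRA/BHQ-2 duplex substrate started the reaction.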

[18] = qHTS for differential inhibitors of proliferation of Plasmodium falciparum line 7G8 (AID 1815);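 also: potency is read from the fitted curve at half-maximal effect; parasite growth measured after three days of incubation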
[19] = qHTS for differential inhibitors of proliferation of Plasmodium falciparum line GB4 (AID 1816); conditions: Potency: Plasmodium falciparum GB4 proliferation inhibition;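 also: potency is read from the fitted curve at half-maximal effect; parasite growth measured after 72 h incubation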
[20] = qHTS for differential inhibitors of proliferation of Plasmodium falciparum line 3D7 (AID 1876); also: potency is read from the fitted curve at half-maximal effect
[21] = qHTS for differential inhibitors of proliferation of Plasmodium falciparum line D10 (AID 1877);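 also: potency is read from the fitted curve at half-maximal effect; parasites grown with compound for 72 h before DNA staining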
[22] = qHTS for differential inhibitors of proliferation of Plasmodium falciparum line Dd2 (AID 1882); conditions: Potency: Plasmodium falciparum Dd2 proliferation inhibition; also: potency is read from the fitted curve at half-maximal effect; nearly all actives have a fitted effect of over 65% in size
Summary of the method: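 SYBR Green I DNA fluorescence read-out, ex 485/em 535 nm. Signals were normalized to 0.29 uM artemisinin and DMSO wells, then corrected using vehicle-only plates flanking each stack. Parasite growth ran 72 h in erythrocytes before lysis.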

[23] = qHTS for differential inhibitors of proliferation of Plasmodium falciparum line W2 (AID 1883); conditions: Potency: Plasmodium falciparum W2 proliferation inhibition;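 also: potency is read from the fitted curve at half-maximal effect; parasites grown with compound for 72 h before lysis and staining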
[24] = qHTS for differential inhibitors of proliferation of Plasmodium falciparum line HB3 (AID 1886); conditions: Potency: Plasmodium falciparum HB3 proliferation inhibition;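 also: potency is read from the fitted curve at half-maximal effect; parasites grown with compound for 72 h before SYBR Green readout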
[25] = Quantitative high throughput screen for delayed death inhibitors of the malarial parasite plastid, 48 hour incubation (AID 488752); also: potency is read from the fitted curve at half-maximal effect; nearly all actives have a fitted effect of over 65% in size
Summary of the method: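 Erythrocytes infected with P. falciparum carrying an integrated firefly luciferase reporter (2% hematocrit, 0.1% parasitemia final) were exposed to compounds in RPMI 1640/0.5% Albumax for 48 h at 37 C, 5% CO2. Growth inhibition was scored as reduced luminescence.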

[26] = molecular target: M-phase phosphoprotein 8 (Homo sapiens) (UniProt Q99549); test: qHTS Validation Assay for Inhibitors for MPP8 Chromodomain Interactions with Methylated Histone Tails (AID 488949); also: potency is read from the fitted curve at half-maximal effect; nearly all actives have a fitted effect of over 55% in size
Summary of the method: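 MPP8 (50 nM) was pre-bound to 50 nM biotinylated H3(1-18)K9me3 peptide in PBS pH 7.4 with 0.01% Tween-20. Compounds were then added for 30 min at room temperature, and complex disruption was read by AlphaScreen with streptavidin donor and nickel-chelate acceptor beads.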

[27] = molecular target: Transient receptor potential cation channel subfamily V member 1 (Homo sapiens) (UniProt Q8NER1); test: HTS Assay for Compounds that Act as Enhancers of the Vanilloid Receptor 1 (AID 488979); also: 0% is about no effect
Summary of the method: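 TRPV1-expressing cells loaded with Fluo-8 calcium dye; compounds added and calcium influx read kinetically for 3 min (agonist phase), then capsaicin at EC20 added and read 2 min more for enhancement. Fluorescence ex 480/em 520 nm.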

[28] = molecular target: Thyrotropin receptor (Homo sapiens) (UniProt P16473); test: qHTS Assay for Antagonists of the Thyroid Stimulating Hormone Receptor (AID 488980); also: 0% is about no effect
Summary of the method: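 TSHR-transfected HEK293 cells (2000/well) in HEPES-buffered HBSS with 70 uM RO 20-1724 were stimulated with 4 nM TSH (EC80, final) in the presence of compound. cAMP was measured by HTRF competition after lysis and 30 min at RT.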

[29] = molecular target: Thyrotropin-releasing hormone receptor (Homo sapiens) (UniProt P34981); test: qHTS for Small Molecule Agonists and Allosteric Enhancers of Human TRH Receptor: Validation Screen for Agonists (AID 493127;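 active = calcium activation more than 3 SD above the typical response in the agonist read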;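 also: intracellular calcium rise by fluo-8 fluorescence before TRH EC20 addition; 0% is about no effect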); conditions: TRH receptor agonist cell assay; at 2 µM; stronger effect = higher value
Summary of the method: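 TRHR-expressing cells were plated overnight in serum-containing medium, then loaded with fluo-8 calcium dye at room temperature for 30 min–1.5 h. After a 10 s baseline, compound was pin-transferred and calcium fluorescence (ex 480/em 530) read kinetically for agonist response.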

[30] = molecular target: Galactokinase (Homo sapiens) (UniProt P51570); test: qHTS Validation Assay for Inhibitors of Human Galactokinase (GALK) (AID 493189); also: 0% is about no effect
Summary of the method: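 GALK (5 nM) with 35 uM ATP and 100 uM galactose in HEPES pH 8.0 with MgCl2, NaCl, DTT and BSA. Reaction ran 1 h at room temperature. Residual ATP read by Kinase-Glo Plus luminescence.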

[31] = molecular target: Voltage-gated inwardly rectifying potassium channel KCNH2 (Homo sapiens) (UniProt Q12809); test: qHTS Assay for Small Molecule Inhibitors of the Human hERG Channel Activity (AID 588834);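 also: potency is read from the fitted curve at half-maximal effect; lower thallium flux fluorescence means stronger hERG block; nearly all actives have a fitted effect of over 50% in size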
Summary of the method: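 U2OS cells BacMam-transduced with hERG, 2000 cells/well, compound ~10 min at 37 °C before stimulation buffer. FluxOR thallium flux fluorescence read kinetically on FDSS; decrease indicates block; AC50 from Hill fits.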

Chain of Cytochrome P450 2D6 (Homo sapiens) (P10635 whole entry, looked up): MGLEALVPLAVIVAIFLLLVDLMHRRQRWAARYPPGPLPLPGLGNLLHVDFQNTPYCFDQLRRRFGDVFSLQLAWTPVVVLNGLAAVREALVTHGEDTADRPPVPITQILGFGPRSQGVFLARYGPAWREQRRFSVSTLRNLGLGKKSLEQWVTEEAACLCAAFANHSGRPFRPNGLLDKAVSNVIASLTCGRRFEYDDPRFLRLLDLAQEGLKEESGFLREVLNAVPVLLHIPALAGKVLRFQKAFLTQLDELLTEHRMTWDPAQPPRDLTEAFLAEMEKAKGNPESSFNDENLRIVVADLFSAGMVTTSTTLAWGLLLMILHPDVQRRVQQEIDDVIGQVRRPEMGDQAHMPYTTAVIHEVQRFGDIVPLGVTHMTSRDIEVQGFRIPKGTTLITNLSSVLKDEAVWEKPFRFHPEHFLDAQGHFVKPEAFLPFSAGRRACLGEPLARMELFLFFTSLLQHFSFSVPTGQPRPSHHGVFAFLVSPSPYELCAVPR
Chain of Cytochrome P450 3A4 (Homo sapiens) (P08684 whole entry, looked up): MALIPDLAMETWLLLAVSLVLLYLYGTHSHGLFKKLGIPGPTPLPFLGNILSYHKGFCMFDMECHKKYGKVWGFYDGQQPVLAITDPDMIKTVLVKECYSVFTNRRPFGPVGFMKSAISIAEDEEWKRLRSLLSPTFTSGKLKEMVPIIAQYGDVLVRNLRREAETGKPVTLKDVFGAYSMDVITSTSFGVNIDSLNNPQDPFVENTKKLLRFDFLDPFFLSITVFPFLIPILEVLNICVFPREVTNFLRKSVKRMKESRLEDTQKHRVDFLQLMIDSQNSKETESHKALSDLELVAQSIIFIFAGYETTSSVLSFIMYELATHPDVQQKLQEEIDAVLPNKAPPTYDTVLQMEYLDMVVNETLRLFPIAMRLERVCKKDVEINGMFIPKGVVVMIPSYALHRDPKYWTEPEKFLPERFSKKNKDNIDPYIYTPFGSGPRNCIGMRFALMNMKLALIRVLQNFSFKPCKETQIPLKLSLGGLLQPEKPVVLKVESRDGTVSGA
Chain of Muscarinic acetylcholine receptor M1 (Rattus norvegicus) (P08482 whole entry, looked up): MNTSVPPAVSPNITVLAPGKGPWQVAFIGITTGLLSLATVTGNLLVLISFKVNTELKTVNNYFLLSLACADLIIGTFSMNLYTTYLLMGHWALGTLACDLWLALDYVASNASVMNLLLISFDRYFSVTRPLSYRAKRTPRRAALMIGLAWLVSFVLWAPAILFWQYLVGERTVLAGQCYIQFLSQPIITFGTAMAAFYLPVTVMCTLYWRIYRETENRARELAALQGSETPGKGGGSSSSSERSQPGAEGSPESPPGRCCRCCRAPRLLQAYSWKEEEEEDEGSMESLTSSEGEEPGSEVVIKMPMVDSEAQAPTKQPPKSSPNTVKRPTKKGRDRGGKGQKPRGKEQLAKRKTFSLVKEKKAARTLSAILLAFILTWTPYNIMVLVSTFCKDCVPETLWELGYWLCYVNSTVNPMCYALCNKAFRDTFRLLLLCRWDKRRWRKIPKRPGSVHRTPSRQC
Chain of Glucocorticoid receptor (Homo sapiens) (P04150 whole entry, looked up, the tested form may be a part): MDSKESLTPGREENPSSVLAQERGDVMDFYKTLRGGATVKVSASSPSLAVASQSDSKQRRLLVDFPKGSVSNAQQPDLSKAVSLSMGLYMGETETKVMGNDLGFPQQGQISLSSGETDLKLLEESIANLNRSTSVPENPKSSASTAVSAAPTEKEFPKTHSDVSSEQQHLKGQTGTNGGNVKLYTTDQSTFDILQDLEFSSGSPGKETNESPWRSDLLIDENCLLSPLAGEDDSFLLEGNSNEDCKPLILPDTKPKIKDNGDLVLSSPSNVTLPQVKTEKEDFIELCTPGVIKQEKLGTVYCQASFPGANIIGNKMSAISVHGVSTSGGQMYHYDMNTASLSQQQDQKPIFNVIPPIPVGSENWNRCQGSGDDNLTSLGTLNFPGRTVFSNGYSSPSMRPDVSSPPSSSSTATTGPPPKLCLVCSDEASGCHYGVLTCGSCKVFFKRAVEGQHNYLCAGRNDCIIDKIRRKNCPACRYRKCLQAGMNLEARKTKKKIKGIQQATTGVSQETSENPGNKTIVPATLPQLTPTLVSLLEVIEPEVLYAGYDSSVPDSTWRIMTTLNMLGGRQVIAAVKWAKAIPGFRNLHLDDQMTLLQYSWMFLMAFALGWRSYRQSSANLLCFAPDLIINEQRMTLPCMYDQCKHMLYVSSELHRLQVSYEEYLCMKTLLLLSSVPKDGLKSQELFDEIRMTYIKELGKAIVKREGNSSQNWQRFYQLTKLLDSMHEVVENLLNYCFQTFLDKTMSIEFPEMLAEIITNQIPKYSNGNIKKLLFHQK
Chain of Cytochrome P450 1A2 (Homo sapiens) (P05177 whole entry, looked up): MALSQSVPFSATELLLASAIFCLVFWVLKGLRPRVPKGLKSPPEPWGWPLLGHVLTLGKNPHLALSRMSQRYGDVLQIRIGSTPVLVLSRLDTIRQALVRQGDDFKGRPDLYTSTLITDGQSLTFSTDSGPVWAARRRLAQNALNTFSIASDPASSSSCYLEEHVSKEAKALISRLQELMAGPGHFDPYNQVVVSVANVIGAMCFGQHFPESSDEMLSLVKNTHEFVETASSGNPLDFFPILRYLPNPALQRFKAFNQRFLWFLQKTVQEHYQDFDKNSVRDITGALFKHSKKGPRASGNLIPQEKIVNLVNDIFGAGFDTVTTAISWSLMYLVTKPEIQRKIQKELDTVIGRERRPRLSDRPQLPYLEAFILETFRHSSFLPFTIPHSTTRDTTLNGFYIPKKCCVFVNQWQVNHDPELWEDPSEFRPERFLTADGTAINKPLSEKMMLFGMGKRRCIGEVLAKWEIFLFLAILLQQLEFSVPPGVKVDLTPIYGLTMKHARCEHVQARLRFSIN
Chain of Guanine nucleotide-binding protein G(i) subunit alpha-1 (Homo sapiens) (P63096 whole entry, looked up): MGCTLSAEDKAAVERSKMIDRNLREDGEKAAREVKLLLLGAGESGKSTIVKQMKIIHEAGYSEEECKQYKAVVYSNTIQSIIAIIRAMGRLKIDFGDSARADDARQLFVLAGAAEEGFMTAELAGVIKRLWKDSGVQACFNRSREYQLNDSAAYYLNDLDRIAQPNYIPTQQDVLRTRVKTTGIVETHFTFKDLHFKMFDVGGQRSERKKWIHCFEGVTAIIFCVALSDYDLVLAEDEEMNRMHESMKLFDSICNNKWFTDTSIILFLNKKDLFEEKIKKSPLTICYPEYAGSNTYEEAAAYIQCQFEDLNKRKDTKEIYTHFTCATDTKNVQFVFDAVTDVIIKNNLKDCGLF
Chain of Pyruvate kinase PKM (Homo sapiens) (P14618 whole entry, looked up): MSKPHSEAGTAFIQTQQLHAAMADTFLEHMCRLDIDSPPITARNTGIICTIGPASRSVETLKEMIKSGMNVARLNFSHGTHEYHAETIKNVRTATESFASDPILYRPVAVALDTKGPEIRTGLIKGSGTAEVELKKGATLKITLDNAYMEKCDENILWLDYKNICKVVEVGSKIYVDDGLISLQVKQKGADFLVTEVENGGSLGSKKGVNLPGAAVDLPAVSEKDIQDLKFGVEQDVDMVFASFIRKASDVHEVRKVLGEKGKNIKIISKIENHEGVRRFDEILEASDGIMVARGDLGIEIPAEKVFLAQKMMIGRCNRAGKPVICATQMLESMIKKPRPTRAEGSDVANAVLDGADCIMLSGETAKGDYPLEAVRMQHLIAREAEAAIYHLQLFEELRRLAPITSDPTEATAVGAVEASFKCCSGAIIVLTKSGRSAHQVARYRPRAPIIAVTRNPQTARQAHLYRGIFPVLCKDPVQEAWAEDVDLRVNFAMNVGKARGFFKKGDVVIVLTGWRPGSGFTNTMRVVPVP
Chain of 3',5'-cyclic-AMP phosphodiesterase 4B (Homo sapiens) (Q07343 whole entry, looked up): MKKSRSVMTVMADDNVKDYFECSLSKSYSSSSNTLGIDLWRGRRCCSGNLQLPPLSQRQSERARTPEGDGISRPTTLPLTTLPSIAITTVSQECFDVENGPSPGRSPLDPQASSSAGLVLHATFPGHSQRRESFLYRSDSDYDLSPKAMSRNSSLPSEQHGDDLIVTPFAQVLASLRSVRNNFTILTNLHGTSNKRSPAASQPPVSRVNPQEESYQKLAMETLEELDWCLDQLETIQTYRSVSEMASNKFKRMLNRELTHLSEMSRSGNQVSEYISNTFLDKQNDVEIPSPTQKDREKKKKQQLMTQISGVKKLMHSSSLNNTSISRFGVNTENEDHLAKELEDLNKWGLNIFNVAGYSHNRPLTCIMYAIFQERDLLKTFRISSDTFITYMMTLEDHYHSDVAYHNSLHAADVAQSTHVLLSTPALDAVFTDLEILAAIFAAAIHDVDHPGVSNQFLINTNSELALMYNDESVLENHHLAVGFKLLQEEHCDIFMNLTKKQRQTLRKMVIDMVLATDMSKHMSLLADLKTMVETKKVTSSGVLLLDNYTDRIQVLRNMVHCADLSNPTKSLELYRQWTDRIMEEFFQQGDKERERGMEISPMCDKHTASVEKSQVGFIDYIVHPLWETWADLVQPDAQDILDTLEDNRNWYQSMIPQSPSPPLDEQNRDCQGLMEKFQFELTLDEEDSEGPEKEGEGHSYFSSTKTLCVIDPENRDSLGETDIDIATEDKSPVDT
Chain of Galactokinase (Homo sapiens) (P51570 whole entry, looked up): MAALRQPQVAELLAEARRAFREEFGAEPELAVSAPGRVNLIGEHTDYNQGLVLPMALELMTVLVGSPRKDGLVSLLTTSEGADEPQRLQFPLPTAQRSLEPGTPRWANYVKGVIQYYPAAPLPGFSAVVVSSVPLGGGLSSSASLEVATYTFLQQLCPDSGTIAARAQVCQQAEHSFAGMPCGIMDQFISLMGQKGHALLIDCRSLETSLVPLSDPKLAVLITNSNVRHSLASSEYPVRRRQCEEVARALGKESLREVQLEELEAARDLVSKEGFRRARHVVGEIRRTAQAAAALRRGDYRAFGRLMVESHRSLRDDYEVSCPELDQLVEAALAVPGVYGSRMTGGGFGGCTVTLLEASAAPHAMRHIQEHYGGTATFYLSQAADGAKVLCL

In the case of `Cc1cc(N)c2ccccc2[n+]1CCCCCCCCCCCCCC[n+]1c(C)cc(N)c2ccccc21`, the Potency [1] was “inactive”, the activity change, negative = inhibition [2] was -82.1% [at 38 µM] (active) and the Potency [3] was greater than 46000 nM. The Potency [4] was “inactive”, the Potency [5] was “inactive” and the Potency [6] was “inactive”. The outcome [7] was “inactive”, the Potency [8] was 7940 nM (active) and the Potency [9] was 2510 nM (active). The Potency [10] was 3980 nM (active), the outcome [11] was “inactive” and the outcome [12] was “inactive”. The outcome [13] was “inactive”, the outcome [14] was “inactive” and the Potency [15] was 28200 nM (active). For the same compound, the outcome [16] was “inactive”, the Potency [17] was 28200 nM (active) and the Potency [18] was 316 nM (active). The Potency [19] was 316 nM (active), the Potency [20] was 126 nM (active) and the Potency [21] was 316 nM (active). For the same compound, the Potency [22] was 355 nM (active), the Potency [23] was 141 nM (active) and the Potency [24] was 316 nM (active). For the same compound, the Potency [25] was 1470 nM (active), the Potency [26] was 39800 nM (active) and the outcome [27] was “inactive”. For the same compound, the outcome [28] was “inactive”, the activation [29] was -0.125% and the outcome [30] was “inactive”. The Potency [31] was 7080 nM (active).
